Source: PubChem
Rows were chosen to be rich in hits. Some 2.8% of all compounds tested hit in one or more screens of this group.
PI4K2A block – qHTS for small molecular inhibitors of PI4K2A. Phosphatidylinositol 4-kinase type 2-alpha (Homo sapiens), Q9BTU6. 0.13% of 420,000 active. activity change, negative = inhibition, % at 76.9 µM. purified PI4K2A, ADP-Glo luminescence, 1 h; hits give low values. AID 1346378, 2018; in the data active means activity change below about -50%; inconclusive means mostly about -30% to -49%
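ADP-Glo luminescence measured ADP generated by PI4K2A enzyme (4 ug/mL before mixing) with 1.2 mM PI substrate (pre-mix) and 300 microM ATP (pre-mix). Tris pH7.5 buffer with MgCl2, Triton X-100; 1 h reaction at ambient temperature.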
Pol kappa inh-1 – qHTS for Inhibitors of Polymerase Kappa. 0.53% of 400,000 active. Potency, µM (titrated, usually from 107 µM), usual class: inhibitors. purified Pol kappa, fluorescent DNA synthesis assay, 10 min
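Readout: fluorescence, taken kinetically at 0 and 10 min. Conditions: 10 nM Pol kappa, 15 min RT compound preincubation, 50 nM substrate final. Controls: enzyme-free buffer wells.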
PI5P4K alpha inh – qHTS for Inhibitors of phosphatidylinositol 5-phosphate 4-kinase (PI5P4K); Phosphatidylinositol 5-phosphate 4-kinase type-2 alpha (Homo sapiens), P48426; PI5P4Kalpha enzyme, ADP-Glo luminescence, 60 min; hits give low values; max response, %; 1.2% of 330,000 active; active means max response of -50% or lower; inconclusive means between -30% and -50%; inactive means -30% or higher; further: value at the top dose of about 77 µM
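Compounds were pin-transferred onto PI5P4Kalpha and substrate in HEPES pH 7.4 buffer with EGTA, CHAPS and 5% DMSO. ATP (5 microM final) started the reaction, which ran 60 minutes at room temperature before ADP-Glo detection.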
Pol eta inh-1 – qHTS for Inhibitors of Polymerase Eta | 1.2% of 390,000 active | Potency, µM (titrated, usually from 114 µM), actives largely listed as inhibitors | AID 588591, 2011 | recombinant Pol eta, fluorescent DNA replication assay
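Pol eta (10 nM) was preincubated with compounds for 15 min at room temperature, after which fluorescent replication substrate (50 nM final) was added to start the reaction. Fluorescence was read kinetically at 0 and 10 min.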
Pol beta inh – qHTS Assay for Inhibitors of DNA Polymerase Beta. Potency, µM (titrated, usually from 114 µM), hits mostly inhibitors. 1.3% of 340,000 active. Pol beta primer extension/strand displacement, fluorescence kinetic
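Reaction started by 50 nM substrate onto compound-treated Pol beta (10 nM, 15 min preincubation, room temperature); plates read at 0 min and 10 min. Normalized concentration-effect data fitted by four-parameter Hill equation.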
Pol iota inh – qHTS for Inhibitors of Polymerase Iota. DNA polymerase iota (Homo sapiens), Q9UNA4. Pol iota fluorescent replication assay, 10 min. Potency, µM (series often up to 115 µM), usual class: inhibitors. 1% of 390,000 active. AID 588590, 2011
Target sequence (Q9UNA4 whole entry, looked up): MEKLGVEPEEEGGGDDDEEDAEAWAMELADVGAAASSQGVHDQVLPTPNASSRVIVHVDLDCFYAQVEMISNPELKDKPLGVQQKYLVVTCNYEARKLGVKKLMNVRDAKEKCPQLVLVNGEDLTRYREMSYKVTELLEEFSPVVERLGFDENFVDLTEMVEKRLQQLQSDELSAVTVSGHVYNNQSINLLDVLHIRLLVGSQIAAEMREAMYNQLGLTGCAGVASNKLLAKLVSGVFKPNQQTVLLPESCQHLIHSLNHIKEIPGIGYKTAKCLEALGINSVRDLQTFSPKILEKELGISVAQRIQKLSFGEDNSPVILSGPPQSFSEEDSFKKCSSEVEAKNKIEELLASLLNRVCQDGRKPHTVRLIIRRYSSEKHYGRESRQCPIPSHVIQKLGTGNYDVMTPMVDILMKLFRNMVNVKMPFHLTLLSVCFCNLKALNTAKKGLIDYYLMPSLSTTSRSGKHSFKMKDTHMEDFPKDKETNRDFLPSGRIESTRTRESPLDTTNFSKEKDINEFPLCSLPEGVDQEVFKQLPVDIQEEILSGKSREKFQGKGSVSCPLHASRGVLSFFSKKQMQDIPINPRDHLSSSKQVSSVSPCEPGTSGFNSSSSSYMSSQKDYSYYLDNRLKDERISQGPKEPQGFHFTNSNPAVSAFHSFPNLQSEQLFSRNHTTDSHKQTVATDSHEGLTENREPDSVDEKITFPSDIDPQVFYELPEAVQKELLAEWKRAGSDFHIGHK
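Pol iota at 10 nM preincubated 15 min with compounds at room temperature; reaction started with fluorescent substrate, 50 nM final. Fluorescence read kinetically at 0 and 10 min; buffer-only wells as negative control.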
Pol kappa inh-2 – qHTS for Inhibitors of Polymerase Kappa: Confirmatory Assay for Cherry-picked Compounds. 76% of 920 active. purified Pol-kappa, fluorescent strand-displacement substrate. shares compounds with Pol eta inh-1. Potency, µM, hits mostly inhibitors
Pol eta inh-2 – qHTS for Inhibitors of Polymerase Eta: Confirmatory Assay for Cherry-picked Compounds; Pol eta primer extension, TAMRA/BHQ fluorescence, 10 min; shares compounds with Pol eta inh-1; Potency, µM, most hits filed as inhibitors; AID 720502, 2013; 64% of 2,600 active
ADP-Glo interf – qHTS for Inhibitors of PI5P4K: ADP-Glo counter assay. shares compounds with PI5P4K alpha inh. ADP-Glo detection counter-screen, luciferase luminescence, no enzyme. Potency, µM (top dose mostly 76.9 µM), hits mostly inhibitors. 1,100 tested, under 10 active
Of the large screens only hits and unclear results are named; the others gave an inactive call (follow-up assays come after a bar, where shown). Unless noted, the call rests on the fitted dose curve; in most records, active means well fitted curve in the direction sought with a large enough effect; inconclusive means small, poorly fitted or top-dose-only effect, or another doubt; inactive means no such curve, though single readings can be large; an effect the other way counts as inactive or inconclusive.

COCCN(C(=O)COC(=O)Cc1coc2cc3c(cc12)CCC3)c1c(N)n(Cc2ccccc2)c(=O)[nH]c1=O	Pol kappa inh-1 inconclusive, PI5P4K alpha inh -50, Pol eta inh-1 20µM, Pol iota inh 28µM (no result: Pol beta inh) | Pol eta inh-2 76 | ADP-Glo interf inactive
CN(CC(=O)Nc1ccc(F)cc1)C(=O)c1cc(-c2ccco2)nc2ccccc12	Pol kappa inh-1 inconclusive, PI5P4K alpha inh -66, Pol eta inh-1 40µM, Pol iota inh 16µM (no result: Pol beta inh) | Pol eta inh-2 inconclusive | ADP-Glo interf inactive
COCCCN(C(=O)c1cc(-c2ccco2)nc2ccccc12)c1c(N)n(Cc2ccccc2)c(=O)[nH]c1=O	Pol kappa inh-1 inconclusive, PI5P4K alpha inh -68, Pol eta inh-1 25µM, Pol iota inh 40µM (no result: Pol beta inh) | Pol eta inh-2 inconclusive | ADP-Glo interf inactive
Cc1ccc(S(=O)(=O)N2[C@@H](c3ccc(C(C)(C)C)cc3)C(C(=O)O)=CC[C@H]2c2ccc(C(C)C)cc2)cc1	Pol kappa inh-1 inconclusive, PI5P4K alpha inh -63, Pol eta inh-1 40µM, Pol iota inh inconclusive (no result: Pol beta inh) | Pol kappa inh-2 75 | Pol eta inh-2 54 | ADP-Glo interf inactive
CCOc1ccc(-c2n[nH]c(C)c2-c2ccccc2OC)c(O)c1	none
COC(=O)c1ccc2c(c1)C(=O)/C(=C/c1ccc(O)cc1)O2	Pol kappa inh-1 inconclusive, Pol eta inh-1 inconclusive, Pol beta inh inconclusive, Pol iota inh inconclusive
COc1cc(Cl)c(C)cc1NC(=O)CSc1sc2c(O)cc(=O)[nH]c2c1C#N	PI5P4K alpha inh -73, Pol eta inh-1 28µM, Pol beta inh inconclusive, Pol iota inh inconclusive | Pol kappa inh-2 19 | Pol eta inh-2 60 | ADP-Glo interf inactive
CCC(C(=O)NC1C(=O)N2C(C(=O)O)=C(CSc3nnc(C)s3)CSC12)c1ccccc1 (stereo not drawn)	Pol eta inh-1 inconclusive (no result: Pol beta inh)
CCc1nn2c(=O)cc(COC(=O)CNC(=O)COc3ccc(C)cc3)nc2s1	none (no result: PI5P4K alpha inh)
O=C(Nc1nc(-c2ccco2)c(-c2ccco2)s1)c1cnccn1	Pol kappa inh-1 inconclusive, PI5P4K alpha inh -67, Pol eta inh-1 inconclusive, Pol iota inh 50µM (no result: Pol beta inh) | Pol eta inh-2 76 | ADP-Glo interf inactive
CC(=O)c1ccc(NC(=O)c2noc3c2CCC3)cc1	Pol kappa inh-1 inconclusive, PI5P4K alpha inh -58, Pol eta inh-1 45µM, Pol beta inh 16µM, Pol iota inh 25µM | Pol eta inh-2 inconclusive | ADP-Glo interf inactive
CC(=O)NC12CC3CC(C1)CC(C(=O)OCC(=O)Nc1ncc(Cl)c(C)c1Cl)(C3)C2	PI5P4K alpha inh -52, Pol eta inh-1 inconclusive, Pol beta inh inconclusive, Pol iota inh inconclusive | Pol eta inh-2 inconclusive | ADP-Glo interf inactive
CCN(C(=O)CSc1nc2ccccc2n1CC(=O)N1CCCC(C)C1)c1ccccc1 (stereo not drawn)	none (no result: PI5P4K alpha inh)
COc1ccnc2c1CCCCC2S(=O)c1nc2ccccc2[nH]1 (stereo not drawn)	none (no result: Pol kappa inh-1, PI5P4K alpha inh, Pol eta inh-1, Pol beta inh, Pol iota inh)
Cc1ccc(N2C(=O)N3[C@H](c4ccc(Cl)cc4)[C@@H]4C(=O)N(C5CCCCC5)C(=O)[C@@H]4[C@]3(Cc3ccccc3)C2=O)cc1	none
O=C(Cc1ccc(S(=O)(=O)N2CCOCC2)s1)NC1CCCCC1	Pol kappa inh-1 inconclusive, PI5P4K alpha inh -51, Pol eta inh-1 20µM, Pol iota inh 45µM (no result: Pol beta inh) | Pol eta inh-2 inconclusive | ADP-Glo interf inactive
CCCCCC[C@H](CN(CCCC)S(C)(=O)=O)c1ccccc1	none (no result: Pol kappa inh-1, PI5P4K alpha inh, Pol eta inh-1, Pol beta inh, Pol iota inh)
COc1ccc(/C=N/Nc2nc(-c3cccnc3)nc3ccccc23)cc1OC	Pol beta inh inconclusive
Cc1ccc([N+](=O)[O-])cc1S(=O)(=O)Nc1ccc(C(=O)N2CCN(C(=O)c3ccco3)CC2)cc1	Pol kappa inh-1 inconclusive, PI5P4K alpha inh -53, Pol eta inh-1 22µM, Pol iota inh inconclusive (no result: Pol beta inh) | Pol eta inh-2 inconclusive | ADP-Glo interf inactive
Cc1cccc(C)c1NC(=O)C(c1ccccc1OC(F)(F)F)N1CCN(C)CC1 (stereo not drawn)	none (no result: Pol kappa inh-1, Pol eta inh-1, Pol beta inh, Pol iota inh)
CCCc1cc(=O)[nH]c(SCC(=O)Nc2sc3c(c2C#N)CCC(C)C3)n1 (stereo not drawn)	Pol kappa inh-1 79µM, PI5P4K alpha inh -54, Pol eta inh-1 25µM, Pol beta inh 18µM, Pol iota inh 50µM | Pol eta inh-2 inconclusive | ADP-Glo interf inactive
O=C(OCc1ccco1)c1ccc(S(=O)(=O)N2CCCCC2)cc1	Pol kappa inh-1 79µM, PI5P4K alpha inh -52, Pol eta inh-1 10µM, Pol beta inh inconclusive, Pol iota inh inconclusive | Pol eta inh-2 inconclusive | ADP-Glo interf inactive
Cc1cc(NC(=O)c2cc(S(=O)(=O)N3CCCCC3)ccc2C)no1	Pol kappa inh-1 inconclusive, PI5P4K alpha inh -54, Pol eta inh-1 22µM, Pol iota inh inconclusive (no result: Pol beta inh) | Pol eta inh-2 inconclusive | ADP-Glo interf inactive
O=C(c1ccccc1)c1ccc2nc(-c3ccco3)c(-c3ccco3)nc2c1	PI4K2A block inconclusive, Pol kappa inh-1 25µM, PI5P4K alpha inh -100, Pol eta inh-1 13µM, Pol beta inh 8.9µM, Pol iota inh 4µM | Pol kappa inh-2 inconclusive | Pol eta inh-2 inconclusive | ADP-Glo interf inactive
CCSc1nnc2c(n1)OC(c1ccc(C)cc1)N(C(C)=O)c1ccccc1-2 (stereo not drawn)	none (no result: PI5P4K alpha inh)
